High-throughput results deposited in PubChem by The Scripps Research Institute Molecular Screening Center.
GPR151 activ – activators of human GPR151 | Q8TDV0 | PathHunter beta-arrestin GPR151 cells, luminescence | activation, % at 11.2 µM | 650,000 compounds, 1% hits | AID 1508602; in the data active means activation above about 4.9%;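 further: 0% = median of compound wells and 100% = cells with positive control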
MITF inh – human MITF inhibition, primary screen | O75030 | AlphaScreen MITF homodimerization, bead proximity signal | 650,000 compounds, 0.91% hits | inhibition, % at 2.6 µM | AID 1259374; in the data active means inhibition above about 50%;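 further: 0% = vehicle wells with protein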
Target sequence (O75030 whole entry, looked up): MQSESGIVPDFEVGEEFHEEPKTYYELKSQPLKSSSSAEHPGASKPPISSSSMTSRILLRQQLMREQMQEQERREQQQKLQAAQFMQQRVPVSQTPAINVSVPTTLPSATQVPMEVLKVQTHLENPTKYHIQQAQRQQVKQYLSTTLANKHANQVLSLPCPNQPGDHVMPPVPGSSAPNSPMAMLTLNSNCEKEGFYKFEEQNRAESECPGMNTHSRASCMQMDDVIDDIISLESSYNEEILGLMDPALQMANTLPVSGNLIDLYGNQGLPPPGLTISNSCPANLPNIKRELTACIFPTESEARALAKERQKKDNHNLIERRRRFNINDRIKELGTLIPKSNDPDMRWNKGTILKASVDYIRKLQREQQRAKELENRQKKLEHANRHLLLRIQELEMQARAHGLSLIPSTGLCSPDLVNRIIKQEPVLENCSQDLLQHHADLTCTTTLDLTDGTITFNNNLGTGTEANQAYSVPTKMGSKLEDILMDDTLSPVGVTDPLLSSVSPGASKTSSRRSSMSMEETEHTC
FBW7 act – activators of human E3 ligase FBW7 | Q969H0 | AlphaScreen FBW7–phospho-cyclin E peptide binding, activator screen | normalized activity (activation), % at 26.1 µM | 650,000 compounds, 0.13% hits | AID 1259310; in the data active means normalized activity above about 1.9%;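 further: purified mutant Fbw7 with reduced substrate affinity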
TEAD-YAP block – TEAD-YAP interaction inhibition. inhibition, % at 9.12 µM. 640,000 compounds, 1.4% hits. HEK-TIYL cells, TEAD-Gal4/YAP UAS-luciferase luminescence; in the data active means inhibition above about 32%;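 further: 0% = median of test compound wells and 100% = reference inhibitor wells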
* hit, by the source's call. Shown are actives, neighbours in structure and some others; about 3.4% of the full set was active somewhere.

SMILES	GPR151 activ	MITF inh	FBW7 act	TEAD-YAP block
C#CCN1C(=O)C(O)(CC(=O)c2ccccn2)c2cc(Br)ccc21 (stereo not drawn)	2	8	0	4
O=[N+]([O-])c1cc(C(F)(F)F)ccc1Sc1nc2ccccc2s1	-2	18	0	13
CCOC(=O)c1[nH]c(C)c(C(=O)Nc2cc(C)ccc2OC)c1C	2	2	0	57*
COc1ccc(N2C(=O)CC(Sc3ccccc3C(=O)O)C2=O)cc1 (stereo not drawn)	1	6	0	12
c1ccc(CNc2nc(Nc3ccncc3)nc3nc[nH]c23)cc1	2	-2	0	12
CC(=O)SCCC(=O)N1CCn2c3c(c4cc(C)ccc42)CCCC31 (stereo not drawn)	-1	14	0	0
N/C(=N\OC(=O)c1sc2ccccc2c1Cl)c1ncon1	0	17	1	40*
CCOc1ccc(N(CC(=O)Nc2ccccc2C)S(=O)(=O)c2c(C)noc2C)cc1	1	13	1	55*
O=c1c2c(-c3ccccc3)csc2ncn1/N=C/c1ccc(O)c(O)c1O	-1	62*	0	11
CS(=O)(=O)NCc1nnc(SCC(=O)c2ccccc2F)o1	0	6	0	-1
O=C1NC(=O)N(Cc2ccccc2)C(=O)/C1=C/c1ccc(Br)o1	-1	58*	-1	11
Cc1cc(N2CCCCC2)nc(NCCNC(=O)c2ccco2)n1	2	-8	0	41*
O=C(/C=C/c1ccccc1)NCCOC(=O)NC1CCCCC1	0	-5	0	6
COc1ccc(-c2cc(N3CCCN(C)CC3)ncn2)cc1	-1	10	0	-14
COc1ccc2oc(C)c(C(=O)c3oc4ccccc4c3N)c2c1	-1	-3	0	34*
O=C(CCC(=O)Nc1cccc(Cl)c1)N/N=C/c1ccccc1O	0	56*	0	7
CCOc1cc(C(Nc2cc(C)ccn2)c2ccc3cccnc3c2O)ccc1O (stereo not drawn)	-1	69*	-1	2
CN1CCN(CCCOc2cccc(C(C)(C)C)c2)CC1	-2	10	0	-7
NC(CC(=O)O)c1ccc(F)cc1 (stereo not drawn)	-1	-3	0	-1
CCSc1ccc(C(=O)NCCOc2ccc(C)cc2)cc1[N+](=O)[O-]	0	12	0	6
O=C(NCc1ccc2c(c1)OCO2)c1ccc2c(c1)N(Cc1cccc(Cl)c1)C(=O)CS2	-1	-7	0	2
O=C(CCN1C(=O)C2C3C=CC(C3)C2C1=O)N1CCN(c2ccccc2Cl)CC1 (stereo not drawn)	1	0	0	-15
O=C(CCCl)Nc1nc2c(s1)CCc1ccccc1-2	1	11	0	35*
c1ccc2[nH]c(CNc3nc(Nc4ccc(-n5ccnc5)cc4)nc4c3ncn4-c3ccsc3)nc2c1	-2	3	0	65*
Cc1ccc(S(=O)(=O)c2ccc(Cl)cc2)cc1S(=O)(=O)Nc1cccnc1	0	-12	0	-1
SMILES	GPR151 activ	MITF inh	FBW7 act	TEAD-YAP block
CCC(=O)N1CCc2ccc(NC(=O)c3c(F)cccc3F)cc2C1	-1	18	0	33*
O=C(COC(=O)C1CC2C=CC1C2)COC(=O)C1CC2C=CC1C2 (stereo not drawn)	1	-6	0	-2
CC(C)c1ccc(-c2csc(NC(=O)c3ccnn3C)n2)cc1	2	-22	0	57*
COc1cc(CN2CCN(S(=O)(=O)c3ccc(F)cc3)CC2)cc(OC)c1O	1	39	0	5
CCCCC(=O)Nc1ccc(NC(=O)c2ccc(F)cc2)nc1	1	15	0	-62
Cc1c(C(=O)Nc2cccc(Cl)c2)nnn1-c1ccccc1F	-2	-2	0	24
COc1ccc(C(NC(=O)C(C)C)c2ccc3cccnc3c2O)cc1 (stereo not drawn)	-1	51*	-2	75*
CCN(CC(=O)Nc1ccc(OC)cc1)CC(=O)NC(C)(C)C	-1	9	0	-2
Oc1ccc(/C=N/Nc2ncc(-c3ccccc3)cn2)c(O)c1	-1	31	-1	62*
COc1cc(OC)cc(C(=O)Nc2nc(-c3ccccn3)cs2)c1	0	18	0	49*
COc1cccc(C(=O)Nc2ccc3c(c2)OCCO3)c1	-10	13	0	79*
